PAX8 reporter: lowers PAX8-driven luciferase in RMG-I cells; RMG-I TPO-luciferase reporter, SteadyGlo, 24 h; inhibition, % at 12.6 µM; hit rate 1.2% among 360,000; AID 652154;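 active = mean replicate inhibition at least 60% with every replicate also reaching 60%; inconclusive = only one of the two criteria is met; inactive = mean below 60% and not all replicates reaching 60%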;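 also: luciferase light reporting Pax8 driven TPO promoter activity; plate controls were median of neutral control wells for no effect and mitoxantrone controls for full effect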
N-glyco inh: N-linked glycosylation inhibition. D54 ERlucT glycosylation luciferase reporter, 24 h; percent of 100 nM tunicamycin response. reporter increase, % at 12.5 µM. hit rate 0.23% among 360,000. AID 588692;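 active = mean luciferase reporter signal, scaled so untreated is 0 and the glycosylation-blocking control 100, at or above a set limit in every replicate; inconclusive = mean reaches the limit but not every replicate does; inactive = mean below the limit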;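 also: luciferase carries N-glycosylation sites so blocking glycosylation raises the light; 0% = median of neutral control wells and 100% = median of 100 nM tunicamycin wells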
HIV Env fusion: inhibitors of HIV Env-mediated cell fusion | HeLa-JRFL Env/CEM21 cell fusion, luciferase | inhibition, % at 12.3 µM | hit rate 1.1% among 360,000;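 active = mean replicate inhibition score of at least 50 and every replicate individually at or above 50; inconclusive = only one of the two criteria met; inactive = mean below 50 and not all replicates reaching 50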;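 also: 0% = plate neutral controls and 100% = maraviroc near 300 nM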
Shn3 3UTR inh: Schnurri-3 reporter inhibition in Clone20 osteoblasts | Clone20 osteoblast Shn3 3'UTR firefly luciferase, 24 h | inhibition, % at 12.5 µM | hit rate 0.52% among 360,000 | AID 588674;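 active = mean inhibition of at least 75% with every replicate also reaching 75%; inconclusive = mean inhibition at least 75% but some replicate below; inactive = mean inhibition below 75%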;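 also: 0% = median of neutral control wells and 100% = pilot-screen positive control compound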
NSD2 HMT inh: blocks human histone methyltransferase NSD2; O96028; NSD2 peptide methylation, AlphaScreen, 120 min; inhibition, % at 12.5 µM; hit rate 0.54% among 310,000; AID 743445; in the data active = inhibition above about 50%
Target sequence (O96028 whole entry, looked up): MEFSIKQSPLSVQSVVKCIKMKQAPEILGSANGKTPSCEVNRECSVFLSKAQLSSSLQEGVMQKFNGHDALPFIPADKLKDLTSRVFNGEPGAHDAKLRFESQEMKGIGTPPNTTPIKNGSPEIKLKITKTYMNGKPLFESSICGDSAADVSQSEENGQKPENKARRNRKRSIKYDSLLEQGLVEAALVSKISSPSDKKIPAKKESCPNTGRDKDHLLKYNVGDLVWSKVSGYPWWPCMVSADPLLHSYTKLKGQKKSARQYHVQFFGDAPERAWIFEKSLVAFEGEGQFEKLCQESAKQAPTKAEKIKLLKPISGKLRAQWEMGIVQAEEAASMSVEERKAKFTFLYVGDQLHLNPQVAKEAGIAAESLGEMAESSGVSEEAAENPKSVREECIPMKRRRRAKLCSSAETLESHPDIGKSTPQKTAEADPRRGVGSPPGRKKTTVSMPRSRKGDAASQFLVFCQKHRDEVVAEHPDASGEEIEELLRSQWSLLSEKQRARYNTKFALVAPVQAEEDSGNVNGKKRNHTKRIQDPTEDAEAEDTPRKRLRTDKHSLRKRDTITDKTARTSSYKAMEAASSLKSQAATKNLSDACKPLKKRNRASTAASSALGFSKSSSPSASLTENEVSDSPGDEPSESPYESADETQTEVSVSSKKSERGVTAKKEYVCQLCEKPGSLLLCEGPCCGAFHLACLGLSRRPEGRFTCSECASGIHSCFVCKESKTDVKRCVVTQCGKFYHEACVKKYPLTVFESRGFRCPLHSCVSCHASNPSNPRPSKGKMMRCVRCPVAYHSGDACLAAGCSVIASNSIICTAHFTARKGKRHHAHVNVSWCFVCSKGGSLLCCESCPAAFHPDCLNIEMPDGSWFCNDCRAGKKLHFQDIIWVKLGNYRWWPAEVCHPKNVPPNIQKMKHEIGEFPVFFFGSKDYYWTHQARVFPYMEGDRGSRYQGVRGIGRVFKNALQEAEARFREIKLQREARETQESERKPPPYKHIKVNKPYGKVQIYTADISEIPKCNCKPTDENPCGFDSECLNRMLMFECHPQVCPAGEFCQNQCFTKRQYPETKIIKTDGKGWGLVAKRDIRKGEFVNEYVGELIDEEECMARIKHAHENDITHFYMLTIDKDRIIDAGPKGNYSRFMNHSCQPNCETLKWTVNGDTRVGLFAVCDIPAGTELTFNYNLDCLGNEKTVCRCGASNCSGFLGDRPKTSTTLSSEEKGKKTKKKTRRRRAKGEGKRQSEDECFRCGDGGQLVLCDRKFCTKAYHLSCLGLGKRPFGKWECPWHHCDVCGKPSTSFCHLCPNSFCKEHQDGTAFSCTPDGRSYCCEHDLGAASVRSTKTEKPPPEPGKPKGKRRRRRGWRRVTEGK
EBV LMP1 NFkB: inhibitors of Epstein-Barr LMP1-induced NF-kappaB reporter. inhibition, % at 12.5 µM. LMP1-induced NF-kappaB luciferase reporter cells, luminescence. hit rate 0.69% among 350,000. AID 504558; in the data active = inhibition above about 41%; inconclusive = no clear call, values can overlap the other calls;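 also: 0% = neutral control wells and 100% = reference inhibitor control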
* hit, by the source's call; ? = inconclusive; nt = no result given; [ ] = remark or other dose. Compounds with a hit are over-represented: about 2.8% of the library has one in this group of screens.

SMILES	PAX8 reporter	N-glyco inh	HIV Env fusion	Shn3 3UTR inh	NSD2 HMT inh	EBV LMP1 NFkB
COc1ccc(S(=O)(=O)N[C@H]2C=C[C@@H](CC(=O)O)O[C@H]2CO)cc1	-3	nt	4[16.7 µM]	nt	nt	nt
O=C(c1ccc(S(=O)(=O)c2ccc(F)cc2)c([N+](=O)[O-])c1)N1CCCCCC1	-24	-17	44	92*	nt	19
C[C@@H]1CN([C@@H](C)CO)C(=O)c2cc(NC(=O)Nc3ccccc3)ccc2O[C@@H]1CN(C)C(=O)Nc1cccc2ccccc12	nt	nt	25[16.7 µM]	nt	nt	nt
COCC(=O)Nc1ccc2c(c1)C(=O)N(C)C[C@H](OC)[C@@H](C)CN(Cc1cccc(F)c1)[C@H](C)CO2	7	nt	nt	nt	nt	nt
COc1ccc(NC(=O)N2C[C@@H]3[C@H](c4ccccc42)[C@H](CO)N3Cc2ccccn2)cc1	-6	nt	nt	nt	nt	nt
Cc1c(C#N)c(NC(=O)CCl)n(Cc2ccc(F)cc2)c1C	16	9	-36	39	1	-45
CC(=O)Nc1cccc(-c2ccnc3c2CC(C)(C(=O)Nc2cccc(Oc4ccccc4)c2)O3)c1 (stereo not drawn)	64*	2	-49	32	6	nt
CCN(CC)C(=O)C1CCCN(C(=O)c2cc(COc3ccc4ncccc4c3)on2)C1 (stereo not drawn)	17	-2	14	46	-1	6
O=S(Cc1ccc(Br)cc1)Cc1nnc(SCc2c(F)cccc2Cl)n1-c1ccccc1 (stereo not drawn)	22	-4	nt	16	0	15
O=c1[nH]nc(Sc2ncnc3sccc23)n1CCc1ccccc1	83*	-8	64*	48	0	20
CC(=O)N1[C@@H]2c3cccc(=O)n3C[C@H]1[C@H](CO)[C@H]2C(=O)NC1CCCC1	nt	nt	3[16.7 µM]	nt	nt	nt
COc1ccc(S(=O)(=O)Nc2ccc3c(c2)C(=O)N([C@@H](C)CO)C[C@H](C)[C@@H](CN(C)C(=O)Nc2ccc(F)cc2)OCCCC[C@H](C)O3)cc1	85*	nt	19[16.7 µM]	nt	nt	nt
O=C(C[C@@H]1CC[C@@H](NC(=O)c2ccccc2)[C@@H](CO)O1)NCc1ccc(Oc2ccccc2)cc1	12	nt	27[16.7 µM]	nt	nt	nt
CC(C)(C)S(=O)(=O)/C(C#N)=N/Nc1ccc(Cl)cc1	26	-3	58*	-3	10	6
N#CC1=C(N)Oc2cc3c(cc2C1c1ccc(Cl)cc1)OCO3 (stereo not drawn)	nt	7	nt	3	-3	-38
COc1ccc(OC)c(Nc2c3ccccc3nc3ccccc23)c1	18	10	13	77	7	-3
C[C@H]1CN([C@@H](C)CO)C(=O)c2cc(-c3cccc(F)c3)cnc2O[C@@H]1CN(C)C	nt	nt	-24[16.7 µM]	nt	nt	nt
C[C@@H]1CN([C@H](C)CO)S(=O)(=O)c2ccc(Br)cc2O[C@@H]1CN(C)Cc1ccc(-c2ccccc2)cc1	-12	-9	76*	24	nt	-22
COC(=O)CC1(C(=O)OC)Oc2ccc(Br)cc2C(=O)N1c1cccc(Cl)c1Cl (stereo not drawn)	41	3	65*	18	-6	7
CN(CCCNC(=O)c1cc2c(Cl)nc3ccccc3c2s1)Cc1ccccc1	-11	-3	14	12	13	-44
O=C(C=Cc1ccco1)c1ccc2ccccc2c1	-137	5	-35	95*	1	-12
O=C(CSc1nnc(NC(=O)c2ccccc2)s1)NCc1ccco1	-46	-8	-9	-45	40	7
O=C(Nc1ccc(F)cc1)N1CCCCN2[C@H](CO)[C@@H](c3ccc(C#Cc4ccccc4)cc3)[C@@H]2C1	24	nt	nt	nt	nt	nt
O=C(NC1CCCCCCC1)C1CCN(c2nc3ccccc3o2)CC1	nt	-2	75*	39	5	6
Cc1ccc(S(=O)(=O)Nc2ccc3c(c2)C(=O)N([C@H](C)CO)C[C@@H](C)[C@@H](CN(C)C(=O)c2ccccc2)OCCCC[C@H](C)O3)cc1	-24	nt	-29[16.7 µM]	nt	nt	nt
CCCCOc1ccc(C(=O)C(CN2CCOCC2)c2ccccc2)cc1 (stereo not drawn)	nt	16	nt	-13	8	-96
CC1=NN(C(C#N)c2c(C)nn(Cc3ccccc3)c2C)C(C)(C)C1 (stereo not drawn)	15	2	7	-3	-9	57*
